An excerpt weighted towards active compounds, which were near 0.51% of everything screened.
E coli growth-1: inhibitors of Escherichia coli growth | OD600, 23 h; hits give low values | OD600 absorbance (concentration not given with the values) | 0.21% of 330,000 active;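 active means OD600 absorbance below the run mean of sample wells minus 3.6 SD, in any replicate, cut at about 0.56 in these data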
phage Ecoli inh: E. coli growth loss with phage present | growth absorbance | inhibition, % at 11.9 µM | 0.26% of 360,000 active | AID 651602; in the data active means inhibition above about 11%
E coli growth-2: counter-screen for AddAB inhibitors: E. coli growth inhibition | inhibition, % at 11.9 µM | AID 449728 | E. coli V3065 growth, OD600 absorbance, 18 h | 0.27% of 330,000 active;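 active means inhibition above the campaign's mean inhibition across all tested compounds plus 3 SD, cut at about 9.9% in these data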;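 further: uninfected addAB+ strain grown without phage in ampicillin broth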
Tat transport: blocks Tat-dependent protein export in E. coli. E. coli MC4100 TorA-mCherry Tat export, fluorescence. inhibition, % at 10 µM. 0.036% of 340,000 active;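 active means mean replicate inhibition at least 50% and at least half of replicates individually reaching 50%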;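 further: exported cargo escapes ClpAP degradation while cytoplasmic cargo is degraded and loses fluorescence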
AddAB inh: less growth of phage-infected E. coli with AddAB | inhibition, % at 11.9 µM | 0.29% of 330,000 active | E. coli expressing H. pylori AddAB, absorbance growth | AID 435030; in the data active means inhibition above about 12%
AddAB conf: confirmation screen: growth loss of phage-infected E. coli expressing H. pylori AddAB; shares compounds with AddAB inh; E. coli V3065 expressing H. pylori AddAB, T4 phage, OD; T4 phage with gene 2 nonsense mutations; inhibition, % at 11.9 µM; 64% of 880 active;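 active means mean inhibition above a set limit taken from the earlier primary screen, cut at about 13% in these data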;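 further: higher means less bacterial growth since AddAB block lets phage replicate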
RecBCD counter: reduces growth of phage-infected RecBCD+ E. coli, AddAB inhibitor counter-screen; shares compounds with AddAB inh; E. coli V66 + mutant T4 phage, OD growth; inhibition, % at 11.9 µM; 73% of 880 active; AID 488955;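 active means mean inhibition above the mean of solvent-only control wells plus 3 SD, cut at about 4% in these data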;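 further: optical density read after an 18 h incubation at 37 °C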
bact viab count: counter-screen: bacterial growth inhibition. shares compounds with AddAB inh. bacterial viability, absorbance (AddAB counterscreen). inhibition, % at 11.9 µM. 35% of 880 active. AID 488956; in the data active means inhibition above about 25%
RecBCD conf: confirmation: growth loss of phage-infected RecBCD+ E. coli (RecBCD inhibitor screen). E. coli V66 + T4 2- phage, growth OD. AID 651982. inhibition, % at 11.9 µM. shares compounds with phage Ecoli inh. 45% of 890 active;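 active means mean inhibition over triplicates exceeding the hit threshold derived in the original primary screen, cut at about 11% in these data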
Ecoli viability: inhibits E. coli viability, flagging RecBCD hits as nonselective. shares compounds with phage Ecoli inh. absorbance (OD) growth. inhibition, % at 11.9 µM. 29% of 890 active. AID 651983; in the data active means inhibition above about 20%;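 further: E. coli strain V66 grown with compound alone and no phage infection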
AddAB phage OD: growth loss of phage-infected AddAB E. coli, RecBCD counter-screen | inhibition, % at 11.9 µM | 45% of 890 active | E. coli expressing H. pylori AddAB + T4 phage, OD growth; gene 2 mutant T4, recBCD-deleted host | shares compounds with phage Ecoli inh;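 active means mean inhibition above the solvent-only control wells' mean plus 3 SD, cut at about 22% in these data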;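 further: higher means less bacterial growth from phage killing when AddAB is blocked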
Large screens that a line does not name were inactive (follow-up assays come after a bar, where shown).

O=c1oc(Nc2cccc(F)c2)nc2ccccc12	none
Cc1cc([N+](=O)[O-])ccc1-c1ccc(C2Nc3ccccc3C(=O)N2O)o1 (stereo unspecified)	phage Ecoli inh 24, E coli growth-2 27, AddAB inh 31 | AddAB conf 22 | RecBCD counter 24 | bact viab count inactive | RecBCD conf 18 | Ecoli viability 21 | AddAB phage OD inactive
C(=N\Nc1nc2ccccc2s1)/c1ccccn1	phage Ecoli inh 21, E coli growth-2 16, AddAB inh 15 (no result: E coli growth-1, Tat transport) | AddAB conf 19 | RecBCD counter 14 | bact viab count inactive | RecBCD conf inactive | Ecoli viability inactive | AddAB phage OD inactive
CC(=O)N(O)CCCCCNC(=O)CCC(=O)N(O)CCCCCNC(=O)CCC(=O)N(O)CCCCCN	phage Ecoli inh 17, E coli growth-2 22, AddAB inh 18 (no result: E coli growth-1) | AddAB conf inactive | RecBCD counter 13 | bact viab count inactive | RecBCD conf inactive | Ecoli viability inactive | AddAB phage OD inactive
CCOC(=O)c1ccc(-c2ccc(C3Nc4ccccc4C(=O)N3O)o2)cc1 (stereo unspecified)	phage Ecoli inh 24, E coli growth-2 22, AddAB inh 21 | AddAB conf 20 | RecBCD counter 21 | bact viab count inactive | RecBCD conf 16 | Ecoli viability inactive | AddAB phage OD inactive
CCCC(=O)NCCCCNC(=O)CCC	none
CC1COc2c(N3CCN(C)CC3)c(F)cc3c(=O)c(C(=O)O)cn1c23 (stereo unspecified)	E coli growth-1 0.061, phage Ecoli inh 98, E coli growth-2 98, Tat transport 117, AddAB inh 99 | AddAB conf 100 | RecBCD counter 100 | bact viab count 101 | RecBCD conf 101 | Ecoli viability 102 | AddAB phage OD 102
CC1CCN(C(=O)c2[nH]cnc2C(=O)NC(C)c2ccccc2)CC1 (stereo unspecified)	none (no result: phage Ecoli inh, E coli growth-2, Tat transport, AddAB inh)
CC(=O)c1c(C)n([O-])c2cc(C)ccc2[n+]1=O	E coli growth-1 0.54, phage Ecoli inh 11, E coli growth-2 25, AddAB inh 23 | AddAB conf 63 | RecBCD counter 10.0 | bact viab count 56 | RecBCD conf inactive | Ecoli viability inactive | AddAB phage OD 52
Oc1c(N=Nc2ccccn2)ccc2ccccc12	phage Ecoli inh 18, E coli growth-2 18, AddAB inh 20 | AddAB conf 21 | RecBCD counter 17 | bact viab count inactive | RecBCD conf 12 | Ecoli viability inactive | AddAB phage OD 26
Oc1cccnc1SCc1ccccc1	none
COc1nsnc1NS(=O)(=O)c1ccc(NC(=S)NC(=O)c2ccncc2)cc1	E coli growth-1 0.068, phage Ecoli inh 29, E coli growth-2 62, AddAB inh 74 | AddAB conf 76 | RecBCD counter 24 | bact viab count 34 | RecBCD conf 14 | Ecoli viability inactive | AddAB phage OD 33
Cn1nc(-c2ccccn2)nc2c(=O)n(C)c(=O)nc1-2	none
CC(O)C1CNC(=O)C(=O)N1CCc1cccc(F)c1 (stereo unspecified)	none (no result: phage Ecoli inh, E coli growth-2, Tat transport, AddAB inh)
COc1ccc(-c2oc3c(OC)c(OC)c(OC)c(O)c3c(=O)c2OC)cc1OC	phage Ecoli inh 12, AddAB inh 13 | AddAB conf inactive | RecBCD counter 4.1 | bact viab count inactive | RecBCD conf inactive | Ecoli viability inactive | AddAB phage OD inactive
CCOC(=O)C1C2COc3cc(OC)ccc3C2N2C(=O)N(c3cccc(Cl)c3)C(=O)[C@@]12C (stereo partly specified)	none (no result: phage Ecoli inh, E coli growth-2, Tat transport, AddAB inh)
O=c1cnnc(N/N=C/c2ccccn2)[nH]1	phage Ecoli inh 42, E coli growth-2 41, AddAB inh 53 (no result: E coli growth-1) | AddAB conf 38 | RecBCD counter 44 | bact viab count 34 | RecBCD conf 37 | Ecoli viability 47 | AddAB phage OD 47
Oc1[nH]c2ccccc2c1N=Nc1ccccn1	none (no result: E coli growth-1, E coli growth-2, AddAB inh)
O=[N+]([O-])c1ccc(-c2ccn[nH]2)o1	E coli growth-1 0.062, phage Ecoli inh 98, E coli growth-2 100, Tat transport inconclusive, AddAB inh 100 | AddAB conf 102 | RecBCD counter 100 | bact viab count 101 | RecBCD conf 105 | Ecoli viability 106 | AddAB phage OD 106
CC(=NNC(=O)c1ccc(-c2ccccc2)cc1)c1cccc(O)c1	none (no result: phage Ecoli inh, E coli growth-2, Tat transport, AddAB inh)
C=CCN1c2ccccc2[C@]23CC(C(=O)OC)N(C(=O)OCC)C2=NC(C(=O)OC)=C(C(=O)OC)C13 (stereo partly specified)	none (no result: phage Ecoli inh, E coli growth-2, Tat transport, AddAB inh)
FC(F)(F)c1cccc(Sc2nc(-c3ccccc3)nnc2C(F)(F)F)c1	none
O=C(Nc1oc2ccccc2c(=O)c1-c1ccccc1)c1ccco1	none (no result: E coli growth-1, E coli growth-2, Tat transport, AddAB inh)
COC(=O)CN1C(=O)C2C(C=Cc3ccccc3)N3C(=O)CN(CCO)C(=O)[C@@]3(Cc3ccccc3)C2C1=O (stereo partly specified)	none (no result: phage Ecoli inh, E coli growth-2, Tat transport, AddAB inh)
CC(=NNc1nc2ccc(Cl)cc2o1)c1ccccc1	none (no result: phage Ecoli inh, E coli growth-2, Tat transport, AddAB inh)
COC(=O)C1=C(C(=O)OC)C2N(C)c3ccc(OC)cc3[C@@]23CC(C(=O)OC)N(C(=O)C2CCC2)C3=N1 (stereo partly specified)	none (no result: phage Ecoli inh, E coli growth-2, Tat transport, AddAB inh)
C[C@@]12C(=O)N(c3ccc(F)cc3)C(=O)N1C1c3ccccc3OCC1C2c1ccccc1 (stereo partly specified)	none (no result: phage Ecoli inh, E coli growth-2, Tat transport, AddAB inh)
[O-][n+]1c2ccccc2[n+]([O-])c2cc(O)ccc21	E coli growth-1 0.4, phage Ecoli inh 11, E coli growth-2 40, AddAB inh 31 | AddAB conf 69 | RecBCD counter 9.8 | bact viab count 51 | RecBCD conf 11 | Ecoli viability inactive | AddAB phage OD 55
